Test results published in PubChem BioAssay AID1159580 (chemical genetic matrix, 2015).
Values joined by “and” are separate entries in the source; they are usually repeats but may differ in a detail not shown here. Equal values may be shown once. Screen size: about 5,500 compounds; about 2,000 (36%) were called active. Roughly 18% stayed inconclusive and do not appear here. No stated cut-off is given here; in the data, active means normalized growth mostly below about 0.91 (no sharp cut-off); inconclusive means no clear call, values can overlap the other calls; inactive means mostly above about 0.92. This is one part of the list.

Test: chemical genetic growth profiling, strain panel (AID 1159580);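 further: tested at 20 µM; growth read once vehicle control cultures reached saturation at 30 °C; 1 = growth at the plate median or of vehicle wells; lower values mean less growth of the strain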
Conditions: S. cerevisiae deletion strains, growth OD

Measured: normalized growth

CC1OC1P(=O)(O)O (stereo not given)
inactive: locus YAL021C, strain ccr4, hits give low values 1 | locus YAL026C, strain drs2, hits give low values 1.02 | locus YAL030W, strain snc1, hits give low values 0.998 | locus YAL040C, strain CLN3, hits give low values 0.959 | locus YBL061C, strain skt5, hits give low values 0.996 | locus YBR009C, strain hhf1, hits give low values 0.978 | locus YBR021W, strain FUR4, hits give low values 0.973 | locus YBR023C, strain chs3, hits give low values 0.988 | locus YBR171W, strain sec66, hits give low values 1 | locus YBR229C, strain ROT2, hits give low values 0.994 | locus YBR231C, strain swc5, hits give low values 0.992 | locus YBR279W, strain paf1, hits give low values 0.991 | locus YCL011C, strain gbp2, hits give low values 1.03 | locus YCL016C, strain dcc1, hits give low values 0.984 | locus YCL029C, strain bik1, hits give low values 0.993 | locus YCL061C, strain MRC1 (second series), hits give low values 1.01 | locus YCL069W, strain vba3, hits give low values 1 | locus YCR088W, strain abp1, hits give low values 1 | locus YDL005C, strain med2, hits give low values 0.977 | locus YDL035C, strain GPR1, hits give low values 0.991 | locus YDL040C, strain nat1, hits give low values 0.991 | locus YDL074C, strain BRE1, hits give low values 1.04 | locus YDL101C, strain DUN1, hits give low values 0.992 | locus YDL134C, strain PPH21, hits give low values 0.977 | locus YDL185W, strain tfp1, hits give low values 0.979 | locus YDL192W, strain arf1, hits give low values 0.991 | locus YDR001C, strain nth1, hits give low values 1 | locus YDR069C, strain doa4, hits give low values 0.986 | locus YDR101C, strain arx1, hits give low values 1 | locus YDR137W, strain rgp1, hits give low values 1.01 | locus YDR150W, strain NUM1, hits give low values 0.994 and 1 | locus YDR159W, strain sac3, hits give low values 0.934 | locus YDR162C, strain NBP2, hits give low values 0.987 | locus YDR195W, strain ref2 0.983 | locus YDR297W, strain sur2, hits give low values 1.01 | locus YDR318W, strain mcm21, hits give low values 0.984 | locus YDR334W, strain swr1, hits give low values 1 | locus YDR335W, strain msn5, hits give low values 0.996 | locus YDR363W, strain ESC2, hits give low values 0.974 | locus YDR388W, hits give low values 0.988 | locus YDR392W, strain spt3, hits give low values 0.892 | locus YDR502C, strain sam2, hits give low values 0.983 | locus YEL003W, strain gim4, hits give low values 1 | locus YEL037C, strain rad23, hits give low values 1 | locus YEL061C, strain CIN8 (second series), hits give low values 1 | locus YEL061C, strain CIN8, hits give low values 1 | locus YER002W, strain NOP16, hits give low values 0.978 | locus YER015W, strain faa2, hits give low values 0.981 | locus YER016W, strain bim1, hits give low values 0.974 | locus YER110C, hits give low values 0.987 | locus YER111C, strain swi4, hits give low values 1 | locus YER155C, strain BEM2 (second series), hits give low values 0.965 | locus YER155C, strain BEM2, hits give low values 0.994 | locus YER167W, strain BCK2, hits give low values 0.973 | locus YFR010W, strain ubp6, hits give low values 1 | locus YGL078C, strain dbp3, hits give low values 0.988 | locus YGL086W, strain mad1, hits give low values 1 | locus YGL167C, strain pmr1, hits give low values 0.997 | locus YGL173C, strain kem1, hits give low values 0.99 | locus YGL227W, strain vid30, hits give low values 1 | locus YGL240W, strain doc1, hits give low values 0.968 | locus YGL248W, strain PDE1, hits give low values 1.01 | locus YGL253W, strain hxk2, hits give low values 1.03 | locus YGR078C, strain PAC10, hits give low values 1.02 | locus YGR135W, strain pre9, hits give low values 0.966 | locus YGR252W, strain gcn5, hits give low values 0.982 | locus YHR013C, strain ard1, hits give low values 0.987 | locus YHR027C, strain rpn1, hits give low values 0.993 | locus YHR030C, strain SLT2, hits give low values 0.994 | locus YHR079C, strain IRE1 (second series), hits give low values 0.989 | locus YHR094C, strain hxt1, hits give low values 0.987 | locus YHR129C, strain ARP1, hits give low values 0.987 | locus YHR142W, strain chs7, hits give low values 1.01 | locus YHR200W, strain rpn10, hits give low values 0.989 | locus YIL066C, strain RNR3, hits give low values 1 | locus YIL073C, strain SPO22, hits give low values 0.944 | locus YIL125W, strain kgd1, hits give low values 0.992 | locus YIR030C, strain dcg1, hits give low values 0.985 | locus YJL092W, strain hpr5, hits give low values 1 | locus YJL095W, strain BCK1 (second series), hits give low values 0.998 | locus YJL095W, strain BCK1, hits give low values 1.01 | locus YJL115W, strain asf1, hits give low values 1 | locus YJL129C, strain trk1, hits give low values 1.01 | locus YJL134W, strain LCB3, hits give low values 0.989 | locus YJL154C, strain vps35, hits give low values 0.996 | locus YJL164C, strain tpk1, hits give low values 0.986 | locus YJL166W, strain qcr8, hits give low values 0.986 | locus YJL168C, strain set2, hits give low values 0.989 | locus YJL187C, strain SWE1 (second series), hits give low values 1.02 | locus YJR043C, strain POL32, hits give low values 1.01
